Assay results published in publication PMC10163288.
These entries were drawn from the full list. The hit rate among all sequences tested is not known here.

B1: il2ra_site2_3nfp_normal_mot_HHH_b2_00429_000000100_0001_21_37_H_._HHH_b1_08311_0001_0000300035_0000001_0 (protein)
chain: SSSSDEEVERLIEEAEELLRNGNPEEAKRVISRATDLAYEAGDHRLFALLVDLVAVVAHLLSSSS
B2: il2ra_site2_3nfp_normal_mot_HHH_b2_04451_000000238_0001_21_37_H_._HHH_b2_06904_0001_0000300014_0000001_0 (protein)
chain: SSSSSSDEEEIEELLELVEKIDDQLERLQVLLEASKLAAELGDEELAREVLRLFAEIQSSSSSSS
B3: il2ra_site1_3nfp_normal_mot_0eddeacbb14b769e73e254714f31e2f9_0001_af2_000000052_0001_37_51_H_._HHH_b1_00975_af2_0002_0000100004_0000001_0 (protein)
chain: SSSSSDEEELRERVEELLEEAKHVSEEEASRLIEEAYRLVQENGNQELADLIYRVMREMISSSSS
B4: il2ra_site2_3nfp_sap_4_mot_HHH_b2_00168_000000180_0001_1_21_H_._HHH_b2_05578_af2_0001_0000500013_0000001_0_0001 (protein)
chain: SSSSDDVEEYLRAALALAREAIKQGDEELAEKILEMIRKAAEDAKDEEALEEAEELLKLVGSSSS
B5: il2ra_site2_3nfp_normal_mot_HHH_b2_06150_000000217_0001_39_53_H_._HHH_b1_03322_0001_0000100005_0000001_0 (protein)
chain: SSSSDIEERIEELLEEAKELIENGDPERAQEVLQEATHLAYEIRNSELFMRVAELLYLLRSSSSS
B6: il2ra_site1_3nfp_sap_8_mot_HHH_b1_04221_000000040_0001_40_56_H_._16d56542c9725820401ab7c11c235cbe_0001_0001_0000300014_0000001_0_0001 (protein)
chain: SSSSNEAAREATELMREIRRLLKEGNPEEARKLLEELEELAERNNDPVLKWLVRQFEESINSSSS
B7: il2ra_site1_1z92_sap_8_mot_a31c9f16200a66e5ad31ddff700483a3_0001_1_000000069_0001_19_32_H_._HHH_b1_08052_0001_0000300018_0000001_0_0001_af2pred_0001_af2pred (protein)
chain: SSSSEESLRRLAERLVEDAAKLADLSEEQKEELEELAEELIKRGVDPHEIAKELERLADELSSSS
B8: il2ra_site2_3nfp_normal_mot_HHH_b2_00429_000000100_0001_21_37_H_._HHH_b2_03374_0001_0000300044_0000001_0_af2pred_0001_1_af2pred_swapped (protein)
chain: SSSSNHEEFALRAALISLKLAVEAGNEELVRRLYEDAERAAKNANDPEVLEELERVFEEFHSSSS
B9: il2ra_site2_2erj_sap_17_mot_HHH_b2_05720_000000165_0001_1_18_H_._HHH_b2_07625_af2_0001_0000700024_0000001_0_0001 (protein)
chain: SSSSSDEEEREAERITEEIEERIDDPEERLREFFRVAVELLREGDPRTAHILLRLAQEGSSSSSS
B10: il2ra_site2_2erj_sap_24_mot_4428453eb85d3cbdb794fa6b82d21c19_0001_000000044_0001_14_30_H_._HHH_b2_00328_0001_0000300019_0000001_0_0001 (protein)
chain: SSSSDELHRLYELANEILHALSRGDEELVEELLEELEKLAEEADSRVAKENVEALRKHLDSSSSS
B11: il2ra_site1_2b5i_normal_mot_f5ff40796168375b462bec8614a1db4a_0001_1_000000138_0001_53_65_H_._HHH_b1_04161_0001_0000400021_0000001_0_af2pred_dldesign_0_af2pred (protein)
chain: SSSSSLRELVEEIIAEVKRLVAEGKLEEARKLAILALRLARKAEDPELVARVEALLETLESSSSS
B12: il2ra_site2_3nfp_normal_mot_HHH_b2_06150_000000217_0001_39_53_H_._HHH_b2_05434_af2_0001_0000100005_0000001_0 (protein)
chain: SSSSDEEEVEKLLKKAEELRERGNPEEARKLLREATQIAYERRDSELFFLVAEVLFEVLLSSSSS
B13: il2ra_site1_1z92_normal_mot_HHH_b2_00827_000000099_0001_20_37_H_._HHH_eva_0327_af2_0001_0000100007_0000001_0 (protein)
chain: SSEEELEELVEKIREVAEEKGDERLRRALERARFVLRELELGANSERAREIAEEAIKALYKTVVS
B14: il2ra_site1_3nfp_normal_mot_HHH_b1_04049_af2_000000244_0001_42_55_H_._HHH_b1_01786_0001_0000400012_0000001_0_af2pred_0001_af2pred (protein)
chain: SSSSDDKKRIQKLLREIMRLSKEGDEEEAEKLLEEVEELAREAGDPVAELLVELLKKILNSSSSS
B15: il2ra_site1_1z92_normal_mot_1581cc1c700002558836ca695aafbf97_0001_1_af2_000000099_0001_17_32_H_._HHH_b2_05050_0001_0000200017_0000001_0_af2pred_0001_af2pred (protein)
chain: SSSSDEEVERLVEELVEEFNLSEEEEKELRRIARSAEELGADPELVKKALEHFVEFLKRKGSSSS
B16: il2ra_site1_1z92_normal_mot_HHH_b1_04604_af2_000000029_0001_42_56_H_._HHH_b2_03915_0001_0000100005_0000001_0_af2pred_0001_af2pred (protein)
chain: SSSSDAELAAEADELLAEGNPEKVEEVLEEIRRAAEERDSRRLKEILENLEEELRELEEESSSSS
B17: il2ra_site1_2b5i_sap_12_mot_HHH_b2_04463_af2_000000056_0001_43_55_H_._HHH_b2_02114_af2_0001_0000100003_0000001_1_0001 (protein)
chain: SSSSNEAAREARELMEKLDEAFRRGDEELLEELLEEIEEFLKEQDDKFLRLAMEQVREELSSSSS
B18: il2ra_site2_3nfp_normal_mot_HHH_b1_03557_000000106_0001_41_55_H_._HHH_b2_00561_0001_0000400025_0000001_0_af2pred_0001_1_af2pred_swapped (protein)
chain: SSSSSDEEREEVEELLEEAEHIEDEREVFIVLVEAFFLALELRDPELERLVREFLKEFRSSSSSS
B19: il2ra_site1_1z92_normal_mot_HHH_b1_03515_000000289_0001_1_19_H_._HHH_b1_01554_af2_0001_0000200013_0000001_0 (protein)
chain: SSSSSSEHAARAIVKVLVRVARLSEEQEKELQELAEELVKRGYSLLEIIKILDRVAVELSSSSSS

target: il2ra, P01589; experiment: yeast display titration
Sequence (P01589 whole entry): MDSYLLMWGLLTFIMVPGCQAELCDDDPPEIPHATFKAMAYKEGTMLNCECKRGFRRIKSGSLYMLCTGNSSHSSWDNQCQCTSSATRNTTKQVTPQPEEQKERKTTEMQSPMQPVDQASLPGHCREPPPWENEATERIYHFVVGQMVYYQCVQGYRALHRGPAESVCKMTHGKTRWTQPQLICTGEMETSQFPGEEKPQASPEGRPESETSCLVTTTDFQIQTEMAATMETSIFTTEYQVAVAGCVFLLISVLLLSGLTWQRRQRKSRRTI

Apparent Kd, inactive:
B1 no binding seen, B2 no binding seen, B3 no binding seen, B4 no binding seen, B5 no binding seen, B6 no binding seen, B7 no binding seen, B8 no binding seen, B9 no binding seen, B10 no binding seen, B11 no binding seen, B12 no binding seen, B13 no binding seen, B14 no binding seen, B15 no binding seen, B16 no binding seen, B17 no binding seen, B18 no binding seen, B19 no binding seen
